In the library only some 4.5% were active in any assay of this set; here they are far more common.
GAA850 FXN act = increases GAA850 frataxin promoter reporter activity | HEK293 lucGAA850 FXN promoter luciferase reporter, 24 h; percent of 10 µM SAHA response | activation, % at 6 µM | hit rate 0.56% among 360,000;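 active = activation above the average of all compounds screened plus 3 SD, cutoff fixed separately per campaign, cut at about 7.5% in these data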;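 also: 0% = DMSO wells and 100% = 10 µM SAHA wells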
ssDAF12 agonist = activates DAF-12 receptor from parasite S. stercoralis | hit rate 1% among 370,000 | activation, % at 6.8 µM | AID 652126 | HEK293 ssDAF-12/GRIP1 lit1-tk-luc reporter, luminescence; % of 3 µM dafachronic acid response;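 active = activation above the mean over all tested compounds plus 3 SD, cut at about 0.9% in these data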;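 also: 0% = DMSO-only wells and 100% = 3 µM delta7-dafachronic acid wells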
DAX1 inh-1 = NR0B1 (DAX1) inhibition; hit rate 0.99% among 340,000; AID 504766; P51843; HEK293 Gal4-DAX1 luciferase reporter, luminescence; inhibition, % at 6.75 µM;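 active = inhibition above the mean over all tested compounds plus 3 SD, cut at about 4.2% in these data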;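 also: 0% = DAX1-transfected cells with DMSO and 100% = empty-vector control cells with DMSO; inhibition shows as a rise in luminescence from relieved DAX1 repression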
Target sequence (P51843 207-470 limits assumed): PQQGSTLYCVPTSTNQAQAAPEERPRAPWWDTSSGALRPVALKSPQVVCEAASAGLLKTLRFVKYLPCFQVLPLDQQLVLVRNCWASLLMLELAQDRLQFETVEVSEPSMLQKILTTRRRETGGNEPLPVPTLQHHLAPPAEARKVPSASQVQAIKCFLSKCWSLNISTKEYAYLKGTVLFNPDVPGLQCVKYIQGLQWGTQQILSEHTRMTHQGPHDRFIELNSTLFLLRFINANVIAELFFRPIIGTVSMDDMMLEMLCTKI
DAX1 inh-2 = DAX1 (NR0B1) inhibition, primary screen; inhibition, % at 6.8 µM; HEK293T StAR-luciferase reporter, SF-1/DAX-1 repression relief; hit rate 1.1% among 370,000;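 active = inhibition above the mean over all tested compounds plus 3 SD, cut at about 3.6% in these data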;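 also: 0% = DAX-1 cells with DMSO and 100% = cells lacking DAX-1 with DMSO; higher inhibition means more luminescence from relief of DAX-1 repression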
hcDAF-12 act = activators of H. contortus DAF-12 nuclear receptor; HEK293 hcDAF-12 lit1-tk-luc reporter, luminescence; 0% DMSO, 100% Δ7-dafachronic acid; activation, % at 6.8 µM; hit rate 1.4% among 370,000;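 active = activation above the mean of all tested compounds plus 3 SD, cut at about 5.5% in these data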;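 also: 100% = response to 3 µM Δ7-dafachronic acid high control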
hgDAF12 agonist = activates the H. glycines DAF-12 receptor ligand-binding domain. activation, % at 6.8 µM. HEK293 GAL4-hgDAF12 UAS-luciferase reporter, agonist luminescence; normalized to butyrate control. hit rate 1.8% among 370,000. AID 687014;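 active = activation above a cutoff set at the mean of all screened compounds plus 3 SD, cut at about 10% in these data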;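 also: 0% = DMSO wells and 100% = sodium butyrate wells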
An asterisk follows results filed as active; nt = not tested or not shown.

SMILES	GAA850 FXN act	ssDAF12 agonist	DAX1 inh-1	DAX1 inh-2	hcDAF-12 act	hgDAF12 agonist
CC(/C=N/NC(=O)CSc1nc2ccccc2n1C)=C\c1ccco1	0	0	1	0	6.0*	0
OCCNc1nc(Nc2ccc(O)cc2)nc2ccccc12	4	-1	5.8*	1	0	1
O=C(Oc1ccc2ccccc2c1Cl)N1CCCC1	0	0	1	2	1	2
Cc1ccc(-c2[nH]ncc2/C=N/n2c(COc3ccccc3C)nc3ccccc3c2=O)cc1	-1	-1	-2	-1	0	13*
Cc1ncsc1C(=O)Nc1nc2c(s1)CCCC2	0	0	2	3	3	13*
CC(C)C1NC(=S)N(C2CCCCC2)C1=O (stereo unspecified)	-1	1.2*	0	0	-1	2
COc1ccc(N=Nc2ccc(CO)cc2)cc1	-1	1.3*	2	1	7.3*	10
CC(Sc1nnc(Nc2ccccc2)s1)C(=O)Nc1nc(-c2ccccc2)cs1 (stereo unspecified)	-2	-1	5.0*	1	3	0
c1ccc(CCNc2ncnc3c2cnn3-c2ccccc2)cc1	3	1	1	3.7*	3	12*
CN=c1scc(-c2c[nH]c3ccccc23)n1C	1	0	-1	0	4	-1
O=C(COc1ccc2oc(-c3ccccc3)cc(=O)c2c1)Nc1ccccc1	1	-1	0	0	-2	5
Fc1ccc(-c2nc3c4ccccc4ccn3c2Cc2cccc(F)c2)cc1	nt	0	nt	0	5.6*	7
COc1cccc(NC(=O)COC(=O)c2ccc3c(c2)OCCO3)c1	1	-1	3	0	-1	2
CC(NC(=O)C1CCC(CNc2c(N3CCCCC3)c(=O)c2=O)CC1)c1ccccc1 (stereo unspecified)	1	-1	5.8*	0	0	-1
CCOc1cc2c(cc1O)C(=NOC)CC1C2CCC2(C)C(O)CCC12 (stereo unspecified)	0	-1	1	4.3*	1	-6
O=C(O)c1cc(-c2ccc3c(c2)OCO3)nc2ccc(Cl)cc12	4	1	0	1	5.8*	1
CC(Sc1nnc(-c2ccc(OC(F)F)cc2)n1N)C(=O)NCC1CCCO1 (stereo unspecified)	-1	-1	0	4.4*	0	1
CCCc1nc2c3ccccc3ccn2c1CC1CCCCC1	nt	0	nt	1	6.2*	6
COC(=O)c1cc2c(c3c4cc(OC)ccc4n(S(=O)(=O)c4ccc(OC)cc4)c13)C(=O)N(Cc1ccco1)C2	nt	-1	nt	-2	0	-2
CCCN1CCN(CCCNC(=O)c2ccc3nc(N4CCCCC4)sc3c2)CC1	4	-1	2	4.4*	3	7
Cc1ccnc(NC(=O)c2cccs2)c1	4	0	1	1	2	8
CC(=O)N1CCN=C1SCc1ccccc1Cl	0	-1	5.0*	0	-2	0
Cc1ccc(O)c(-c2cc(-c3ccccc3C)[nH]n2)c1	3	0	0	0	1	7
C[C@H]1C2CC(OC(=O)Nc3cccc(Cl)c3)C(C2)[C@H]2CCCCN21 (stereo partly specified)	nt	0	nt	0	-2	3
c1ccc(-c2cccc(CNc3nc(-c4ccccn4)nnc3-c3ccccc3)c2)cc1	nt	-1	nt	nt	-3	-11
SMILES	GAA850 FXN act	ssDAF12 agonist	DAX1 inh-1	DAX1 inh-2	hcDAF-12 act	hgDAF12 agonist
CC(C)N1CCCCC(NC(=O)c2cccc(F)c2)C1=O (stereo unspecified)	nt	-2	nt	0	0	2
Nc1[nH]c(C(=O)c2ccccc2)c(-c2ccccc2Br)c1C(=O)c1cccs1	nt	-1	nt	1	0	3
COc1ccc2c(c1)c1nnc(SCC(=O)NC3CC3)nc1n2C	-2	1.7*	1	0	4	0
C[C@@H](O[Si](c1ccccc1)(c1ccccc1)C(C)(C)C)[C@@H]1NC(=O)[C@@H]2C[C@]3(Br)c4ccccc4N(S(=O)(=O)c4ccccc4)[C@@H]3N2C1=O	nt	-2	nt	nt	0	4
COc1ccccc1OCc1cc(C(=O)N2CCN(C)C(c3ccccc3)C2)no1 (stereo unspecified)	6	0	2	4.2*	2	7
CC(=O)N1CCC(C(=O)Nc2ccc3c(c2)CCC3)CC1	3	-1	4	0	1	-1
Cc1ccc(CN2CCCCC(NC(=O)c3cccc(F)c3)C2=O)cc1 (stereo unspecified)	nt	-1	nt	0	-2	-1
O=C(O)c1cc(NC(=O)C2CCCO2)cc(C(=O)O)c1 (stereo unspecified)	1	-1	0	0	2	2
O=S1(=O)c2ccc(Br)cc2OC[C@@H](Cc2ccccc2)N1Cc1cn(CCC2OCCCO2)nn1	nt	-1	nt	-1	4	5
CC1CCCN(C(=O)c2cc3c(=O)n4ccccc4nc3s2)C1 (stereo unspecified)	6	0	1	1	5	7
Cc1cccc(-c2nc(NCCCN(C)C)c3ccccc3n2)c1	2	1.1*	0	0	1	0
CCOC(=O)c1cn(Cc2ccc(C)cc2)nn1	1	-1	-1	-1	5.8*	-2
CCOC(=O)c1c(C)nc2sc3c(=O)n(-c4ccc(OC)cc4)cnc3c2c1-c1ccc(OC)cc1	1	-1	0	0	0	4
CC(C)[C@H](NC(=O)N1c2ccccc2NC(=O)[C@@H]1C(C)C)C(=O)N[C@@H](C(=O)O)c1ccccc1	0	-2	4.5*	0	0	4
COc1cccc(CNC(=O)C[C@H]2CC[C@H]3[C@@H](COc4ccc(NC(=O)c5cccs5)cc4C(=O)N3C)O2)c1	nt	-1	nt	0	-1	7
CC(C)CN1CCN(CC#Cc2ccccc2)CC1CCO (stereo unspecified)	4	-1	3	2	1	-1
CC(=O)COC(=O)C1CCN(S(=O)(=O)c2cc([N+](=O)[O-])ccc2Cl)CC1	3	-1	4.3*	0	1	0
Cc1ccc(/C=N/NC(=O)Nc2ccccc2)o1	7	0	2	2	4	11*
O=C1CCC[C@H]2C[C@H](NCc3ccccc3Cl)CC[C@]23CCCN13	nt	0	nt	nt	2	2
CNC(=S)N/N=C/c1c(C(=O)OC)cnn1-c1ccc(Cl)cc1	nt	-2	nt	nt	-2	-4
O=C(N[C@H](C(=O)N1CCC[C@H]1C(=O)NCCc1ccccc1Cl)c1ccccc1)c1ccco1	nt	-1	nt	0	-1	-1
COc1ccccc1OC(=O)c1ccc(S(=O)(=O)N(C)C)cc1	-1	-1	5.2*	0	-1	3

Assay outcomes (PubChem BioAssay)
